Among all 410,000 compounds or so, about 5,000 (1.2%) were called active. About 13% were inconclusive and are not listed. Calls follow the shape of the dose curve; as a rule, active = well fitted inhibition curve with a large enough effect; inconclusive = small, poorly fitted or top-dose-only effect; inactive = no such curve, though single readings can be large or run the other way. Shown is part of a subset that was picked to be rich in actives. Where a call stands in place of a potency, no number is given.
test: qHTS for Inhibitors of TGF-b; settings: HepG2 CAGA-GFP TGF-b/SMAD3 reporter, GFP fluorescence, 18 h, TGF-beta stimulated, 500 pg/mL final; series mostly up to 46.1 µM; also: nearly all actives have a fitted effect of over 65% in size
Description: TGF-b is a main component in the TGF-b signaling pathway which plays diverse roles in cellular and development pathways. TGF-b is the mediated by the transcription factors Smads. Although the Smad-dependent pathway is the primary canonical TGF-b signaling node, TGF-b1 can also activate alternative signaling pathways, including those involving MAPK (ERK, JNK and p38). This interaction may mediate or enhance Smad-dependent responses, or can exert Smad-independent effects. The complexity of this signaling cascade allows the TGF-b superfamily to perform unique, overlapping or redundant functions. We believe that targeting the TGF-beta pathway at the Smad-transcription factor level may eliminate the consequences of disrupting the entire pathway and offer specificity without affecting other signaling pathways. Smad3 is the primary transducer of TGF-b's signals and Smad3 regulates many functions attributed to TGF-b signaling. We hypothesize that Smad3 inhibitors will selectively eliminate Smad3-specific TGF-beta signals without undesired off-target effects. We aim to identify Smad3-small molecule antagonists using a quantitative high throughput screening (qHTS) approach.
A high-throughput assay was developed to screen the NIH Molecular Libraries Small Molecule Repository (MLSMR). This is a cell based assay, where TGF-b is tagged with GFP. A counterscreen is run that looks at cytotoxicity (please see summary AID).
MH087449NIH Chemical Genomics Center [NCGC]
NIH Molecular Libraries Probe Centers Network [MLPCN]
Assay Submitter (PI): Sushil Rane, National Institute of […]
Suspensions of trypsinized HEPG2 CAGA-GFP cells were dispensed into white, tissue culture-treated, solid 1536-well plates at 5uL/well (1000 cells/well final concentration) in DMEM medium supplemented with 1% FBS. Plates were incubated at 37 degrees C for 2 hours, after which 23 nL of compounds or DMSO were delivered to each well using a pin tool. One uL of recombinant TGF-beta in DMEM (1% FBS) was then dispensed (500 pg/mL final concentration), and plates were incubated at 37 degrees C for 18 hours. The plates were measured on an Acumen eX3 Explorer plate reader for GFP fluorescence (ex488/em500-530). GFP values were calculated by determining the mean GFP fluorescence of individual cells, and compiling these values for each well to determine a total well GFP signal. The %Activity was determined from the corrected fluorescence values. A titration of the known TGF-B inhibitor SB431542 was included to monitor plate performance, while unstimulated HEPG2 (-TGF-B) control wells were used to normalize %Activity of identified inhibitors; unstimulated wells corresponded to 100%Activity (full inhibition), while stimulated cell controls (+DMSO) were used to normalize 0%Activity (no inhibition).
Concentration-response curves were fitted to the signals arising from the resulting fluorescence. The concentration-effect curves were then classified based on curve quality (r2), response magnitude and degree of measured activity, and compounds were subsequently categorized based on their curve class.
Potency is read from the fitted curve at half-maximal effect.

Compound	Potency
CN1c2ccc(C=O)c3c(C=O)ccc(c23)N(C)C1(C)C	20 µM (active)
Cc1c(CNC(C)c2ccccc2)c(C(=O)O)c(C)n1Cc1c(F)cccc1Cl (stereo not given)	inactive
COc1ccccc1CSc1ncc(-c2ccc([N+](=O)[O-])cc2)[nH]1	12.6 µM (active)
CCOC(=O)Nc1ccc2c(c1)N(C(=O)CCN1CCN(CCO)CC1)c1ccccc1CC2	inactive
C/C(=N\NC(=O)Cc1ccc(Cl)cc1)c1ccccn1	3.98 µM (active)
COc1ccc(NC(=O)CSc2nc3ncccc3[nH]2)c(OC)c1	inactive
Cc1cc(=O)n(CC(=O)Nc2cccc([N+](=O)[O-])c2)c(-n2nc(C)cc2C)n1	inactive
CCOc1ccccc1NC(=O)Cn1c(=O)n(Cc2ccco2)c(=O)c2sc3ccccc3c21	inactive
COCCNC(=O)CSc1c(C)cnc2c1c(=O)n(C)c(=O)n2C	inactive
CCCCNC(=O)Cn1c(SCc2cccc(Cl)c2)nc2ccncc21	inactive
Cc1cccc(CN2CCN(C3CN(Cc4ccccc4)S(=O)(=O)C3)CC2)c1 (stereo not given)	inactive
O=C(CSc1ncc(-c2ccccc2)[nH]1)Nc1ccc(F)cc1F	inactive
COc1ccc(NS(=O)(=O)c2ccc(N3CCOCC3)c(NC(=O)/C=C/C(=O)O)c2)cc1	inactive
COC(=O)c1c(NC(=O)CCCOc2ccccc2)sc2c1CCC(C)C2 (stereo not given)	inactive
CCOc1ccc2nc(N(CCCN(C)C)C(=O)c3ccc(C(=O)c4ccccc4)cc3)sc2c1	22.4 µM (active)
Cc1ccc(OCC(=O)OCc2cc(=O)n3nc(C4CC4)sc3n2)cc1C	inactive
Cc1ccc(C)c(N2CCN(c3ccc4cc(S(=O)(=O)N5CCC(C)CC5)ccc4n3)CC2)c1	inactive
CNCCCOc1cc2nc(N3CCCN(C)CC3)nc(NC3CCN(C)CC3)c2cc1OC	inactive
Cc1ccccc1CS(=O)(=O)CC1Nc2ccc(C(=O)NCc3ccc(Cl)cc3)cc2NC1=O (stereo not given)	inactive
CN(C)c1ccc(C=Nc2ccc(/C=C/c3ccnc4ccccc34)cc2)cc1	inactive
CCOc1ccccc1NC(=O)CCn1cnnn1	inactive
O=C(c1cnn2c1NC(=C1CC1)C=C2C(F)F)N1CCc2ccccc2C1	inactive
COC(=O)c1cc(C(=O)N(Cc2ccccc2)c2ccccn2)cc([N+](=O)[O-])c1	inactive
Fc1cccc(Cc2c(-c3cccc(Cl)c3)nc3ccc(Br)cn23)c1	14.1 µM (active)
CC(C)OCC(O)CN1CCN(C(c2ccccc2)c2ccccc2)CC1 (stereo not given)	inactive

Compound	Potency
CC(=O)c1ccc[n+](C(C)CCC(C)[n+]2cccc(C(C)=O)c2)c1 (stereo not given)	inactive
O=C(Nc1cccc(Cl)c1)c1csnn1	inactive
CCCc1cc(C(=O)Nc2ccc(Cl)cn2)cs1	inactive
O=C(CCl)N(Cc1cccc([N+](=O)[O-])c1)c1cccc(Cl)c1	11.2 µM (active)
O=c1[nH]c(CCl)nc2cc(-c3ccc(Cl)cc3)sc12	5.01 µM (active)
O=C(NNC(=O)c1ccc(-c2ccccc2)cc1)Nc1ccccc1	inactive
COc1ccc(CC(=O)NCCc2sc3nc(-c4ccc(OC)cc4)nn3c2C)cc1	inactive
CN(C)c1ccc(/C=C/c2c3ccccc3nc3ccccc23)cc1	inactive
COc1cccc(Nc2nc(N)c([N+](=O)[O-])c(NCc3ccco3)n2)c1	inactive
CCOc1ccc(N(CC)S(=O)(=O)N2CCCC(C(=O)Nc3ccc(C(C)=O)cc3)C2)cc1 (stereo not given)	inactive
CCOc1cc(C2c3c(-c4ccc(Br)cc4)n[nH]c3C(=O)N2c2ccc(Cl)cc2)ccc1O (stereo not given)	4.47 µM (active)
CCCNC(=O)C1CCN(c2nc3ccc(C)cc3[nH]2)CC1	inactive
CCOC(=O)CNC(=O)/C(=C\c1ccc(F)cc1)NC(=O)c1ccccc1	inactive
Cc1nc2c(OCc3ccc(Cl)cc3Cl)cccn2c1N(C)CC1CC1	11.2 µM (active)
C/C(=N/Nc1ccc(Cl)cc1)c1cnnc(-c2ccccc2)n1	inactive
c1ccc2cc3c(NCCN4CCOCC4)ccnc3cc2c1	3.98 µM (active)
CC(C)Oc1cc(F)ccc1-c1cc(C(=O)Nc2ccc(F)cc2)[nH]n1	inactive
CC(CNC(=O)c1nnc(Cc2cccc(F)c2)o1)c1ccccc1 (stereo not given)	inactive
CC1(C)Cc2ccccc2-c2c[nH]c(=O)n21	inactive
C[C@@H]1C(c2ccc(F)cc2)=NN(c2ccc(Br)cc2)[C@H]1C(=O)N1CCOC1=O	14.1 µM (active)
Cc1cccc(NC(=O)Cn2c(=O)n(CCC(C)C)c(=O)c3cccnc32)c1	inactive
O=C(Cc1cccs1)NCc1cccc(C(F)(F)F)c1	inactive
COc1ccc(Br)cc1C1CC(=O)Nc2c1c(C)nn2-c1nc(C)cc(C)n1 (stereo not given)	inactive
Cn1c(=O)n(C)c2cc(S(=O)(=O)N3CCCc4ccccc43)ccc21	12.6 µM (active)
Cc1cccc(NC(=O)C2CCN(S(=O)(=O)c3cccc4cccnc34)CC2)c1	inactive

Compound	Potency
Oc1c(Cl)cc(Cl)c(Cl)c1Cc1c(O)c(Cl)cc(Cl)c1Cl	5.62 µM (active)
CC(=O)Nc1ccc(C=CC(=O)c2ccc([N+](=O)[O-])cc2)cc1	inactive
O=C(CSc1oc(-c2ccc(F)cc2)nc1S(=O)(=O)c1ccc(Br)cc1)NC1CCCCC1	inactive
COc1ccc(NC(=O)C(=O)NCc2ccco2)cc1	inactive
Cc1cc(Nc2cccc(C(F)(F)F)c2)nc2ccc(NC(=O)c3ccc(=O)[nH]c3)cc12	inactive
CCS(=O)(=O)N1CCc2cc(C(=O)N3CCN(c4ccccc4OC)CC3)ccc21	inactive
Cc1ccc(-c2noc(CSc3nnc(-c4ccncc4)n3-c3ccc(F)cc3)n2)cc1	inactive
O=C(OCC(=O)N1CCN(C(=O)c2ccco2)CC1)c1c(Cl)cccc1Cl	inactive
O=C(Nc1nnc(SCc2c(Cl)cccc2Cl)s1)c1cccc([N+](=O)[O-])c1	inactive
CCCC(=O)Nc1ccc2oc(-c3ccc(O)c(Br)c3)nc2c1	inactive
CCc1ccc(NC(=O)Nc2ccncc2)cc1	inactive
Cc1cccc(NC(=O)C2CCCN(C(=O)NCc3ccccc3)C2)c1C (stereo not given)	inactive
CCc1ccc(NC(=O)c2cc(S(=O)(=O)N3CCCC(C)C3)cn2C)cc1 (stereo not given)	inactive
NC(=O)C1CCN(C(=O)COc2cccc3cccnc23)CC1	inactive
CCOC(=O)c1ccc(N2C(=O)c3n[nH]c(C)c3C2c2ccc(O)c(OC)c2)cc1 (stereo not given)	11.2 µM (active)
O=C(CN1C(=O)COc2ccc(S(=O)(=O)N3CCOCC3)cc21)N1CCN(c2cccc(Cl)c2)CC1	inactive
CCOC(=O)C1CCCN(CC(=O)Nc2cc(C)c3c(=O)oc4ccccc4c3n2)C1 (stereo not given)	inactive
CCOC(=O)c1c(C)[nH]c(CCC(=O)NCCCN2CCN(c3cc(C)ccc3C)CC2)c1C	inactive
CCC(=O)N1c2ccccc2CC1C(=O)N1CCN(c2ccccc2)CC1 (stereo not given)	inactive
Cc1oc(C)c2c(=O)cc(-c3ccc4c(c3)OCO4)cc(OC(=O)c3ccc(Cl)cc3)c12	inactive
C=CS(=O)c1sc(Cl)c(N2CCOCC2)c1[N+](=O)[O-] (stereo not given)	11.2 µM (active)
O=S(=O)(NCCOc1cccc2cccnc12)c1ccc(F)cc1	inactive
CCC(=O)N1CCc2cc(S(=O)(=O)NC(Cc3ccccc3)C(=O)NCc3ccc(C)cc3)ccc21 (stereo not given)	inactive
CCc1nn(CCCC(=O)NCc2ccccc2OC)c(=O)c2cc3occc3n12	inactive
Cc1cc(C)nc(S/C=C/C(=O)c2ccccc2)n1	3.16 µM (active)

Compound	Potency
COc1ccccc1NC(=O)c1oc2ccccc2c1NC(=O)C(C)C	inactive
Cc1ccc(Cn2cnc3c(cnn3C(C)(C)C)c2=O)c(F)c1	inactive
CCOc1ccc(NC(=O)c2cnn(-c3ccccc3)c2-n2cccc2)cc1	inactive
CCOC(=O)c1cc2c(=O)n3ccccc3nc2n(CCCOC)c1=NC(=O)C(C)(C)Oc1ccc(Cl)cc1	inactive
COc1ccc(-c2nc(=N)sn2-c2ccccc2)cc1	inactive
COc1ccc(CNC(=O)c2cc3c(=O)[nH]c4ccc(C)cc4c3s2)c(OC)c1	inactive
Cc1ccc(C(=O)Nc2ccccc2F)cc1S(=O)(=O)N1CCOCC1	inactive
O=C1/C(=C/c2cccs2)SC(=S)N1C1CCS(=O)(=O)C1 (stereo not given)	15.8 µM (active)
COc1cccc(CN2CCC(C(=O)NC(c3ccc4c(c3)OCO4)c3ccccn3)CC2)c1 (stereo not given)	inactive
O=C(O)C1CC=CC2CCN(C3CCCCC3)C(=O)C21 (stereo not given)	inactive
O=C(Nc1ccccc1)Oc1cccc2cccnc12	8.91 µM (active)
Cc1cc(OCC(=O)Nc2ncn[nH]2)c(C)c(C)c1Br	inactive
Cc1ccc(C(=O)Nc2c(C(=O)NC(C)(C)C)oc3ccccc23)cc1	inactive
COc1ccccc1-n1nnnc1SCC(=O)NC(=O)Cc1ccccc1	inactive
COc1cccc2sc(N(CCCN(C)C)C(=O)C(c3ccccc3)c3ccccc3)nc12	12.6 µM (active)
COc1ccc(C(=O)Nc2onc3c2CCCC3)cc1	inactive
CC(C)C(=O)NC(NC(=S)NC1CCS(=O)(=O)C1)C(Cl)(Cl)Cl (stereo not given)	inactive
CS/C(=C\C(=O)c1ccco1)Nc1ccccc1Cl	inactive
Cc1cccc(NC(=O)Cn2c(C(F)(F)F)nc3ccccc32)c1C	inactive
CSc1n[nH]c(-c2ccco2)n1	inactive
CCc1cnc2c(c1SCC(=O)N1CCC(C)CC1)c(=O)n(C)c(=O)n2C	inactive
CCOC(=O)N1CCc2c(sc3c2C(=O)NC(c2ccccc2F)N3)C1 (stereo not given)	inactive
CCc1nccn1S(=O)(=O)c1cc(Br)ccc1Br	inactive
COC(=O)c1cnn(-c2ccc(C(=O)Nc3ccc(OC(F)(F)F)cc3)cc2)c1N	inactive
COc1c(Cl)cc(C(=O)N(Cc2ccccc2F)C2CCS(=O)(=O)C2)cc1Cl (stereo not given)	inactive

From PubChem BioAssay AID588855 (National Center for Advancing Translational Sciences (NCATS), 2011)
